Data from PubChem BioAssay AID1159506 (National Center for Advancing Translational Sciences (NCATS), 2015).
Over roughly 59,000 sequences, the read-out has its median near -0.00055; the lowest 2% begin near -2. The entries come from a sample that favours the lowest values as a whole.

Assay: Identification of proteins required for the processing of the EWS-FLI1 nascent transcript;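 note: robust z of luciferase light less the median z of siRNAs with the same seed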
Settings: TC32 Ewing sarcoma NR0B1-luc vs CMV-luc (EWS-FLI1 target promoter against control promoter), 48 h; screened at 20 nM (by protocol)
In short: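 Parallel TC32-NR0B1-luc and TC32-CMV-luc reverse transfections with 20 nM siRNA in RPMI-1640/10% FBS, luciferase measured 48 h later. Seed-adjusted z-scores from normalized, z-score-MAD transformed data; AllStars negative and siGL4 controls on each plate.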

Question: With AUCCCGACAAUCACCUUCC against DPAGT1 as the sequence, how does the seed-corrected z-score read?
Answer: -0.101

Question: Which seed-corrected z-score does the source give for AUAGUGACCACCCUCAAUC against SPTA1 here?
Answer: 0.293

Question: For AUACGUGAUACUUCCCUCC against MS4A13, which seed-corrected z-score is on record?
Answer: -1.19

Question: Which seed-corrected z-score does the source give for AAAAGACCAAAGCCCAUGU against RPLP1 here?
Answer: -2.92

Question: Which seed-corrected z-score does the source give for UUCAAUCAGAUCGAAGAGC against CLK2 here?
Answer: 0.0394

Question: With AUGGUGAUCAUGGGACUGC against BEST1 as the sequence, how does the seed-corrected z-score read?
Answer: -3.4

Question: With AAAGUAUAAUGGAUGUAUC against GNAI1 as the sequence, how does the seed-corrected z-score read?
Answer: -0.47

Question: Which seed-corrected z-score does the source give for UGAGGACAUCGAAGAGGCC against HTR6 here?
Answer: 1.21

Question: For UUUCCGGAUCAGACCGUGC against RPS29, which seed-corrected z-score is on record?
Answer: 1.1

Question: Which seed-corrected z-score does the source give for GUUGUAUUCGUCGUCGUCC against NKX6-2 here?
Answer: 0.127

Question: With AAUUGUUCACUGACCAGGC against WNT8A as the sequence, how does the seed-corrected z-score read?
Answer: -0.645

Question: With UCAGGUAGAACACUUUGCU against YWHAG as the sequence, how does the seed-corrected z-score read?
Answer: 0.113

Question: For AUCGGUAAGAUCCUAAUGG against VPS13A, which seed-corrected z-score is on record?
Answer: 0.281

Question: For UUUCGCAGUUGUAAGACCG against CROCCP3, which seed-corrected z-score is on record?
Answer: 0.0641

Question: For AUAGUUGCGGAUGAAGUCU against KAZN, which seed-corrected z-score is on record?
Answer: -3.51

Question: With UGAUAUAUGAAUUGGAGUC against CDKN3 as the sequence, how does the seed-corrected z-score read?
Answer: -0.146

Question: Which seed-corrected z-score does the source give for UUUGGAGAACUCCCUGGGC against FLYWCH1 here?
Answer: -0.00776

Question: For AAAGAUACAUCUGCCUUCC against CMPK1, which seed-corrected z-score is on record?
Answer: -0.0168

Question: With UUCGGUUCAAGUUUAGCAG against TM9SF2 as the sequence, how does the seed-corrected z-score read?
Answer: -0.205

Question: For UCGGAUACGGGUGUGAUAC against SNX32, which seed-corrected z-score is on record?
Answer: 0.403

Question: For AUCCUUGUACAUGCAGUCC against ELL, which seed-corrected z-score is on record?
Answer: -2.16

Question: With UAUGUUGUCACGCAGCACU against HIST1H4F as the sequence, how does the seed-corrected z-score read?
Answer: 1.31

Question: With AAUGAUUUUAGAAGCCUGU against NPR3 as the sequence, how does the seed-corrected z-score read?
Answer: 0.11

Question: For UCUUGUGGAUGUAAUAUGC against SIMC1, which seed-corrected z-score is on record?
Answer: -0.283

Question: With UUUUUCCAUACUUCAAGCC against QRICH1 as the sequence, how does the seed-corrected z-score read?
Answer: -0.708

Question: Which seed-corrected z-score does the source give for AUGAUGCUAGGGUCGGUGC against E2F2 here?
Answer: -0.689

Question: Which seed-corrected z-score does the source give for AGAAUUCUGAGGGCGGAGC against UCN2 here?
Answer: -0.561

Question: With AAAACUUGCACCUUCGUGU against ARMC10 as the sequence, how does the seed-corrected z-score read?
Answer: -0.114

Question: For ACCUUGAUGGUUUUUGAUG against LOC649294, which seed-corrected z-score is on record?
Answer: 0.0918

Question: With UUUGUGUCCACCGUUAUAA against EVPLL as the sequence, how does the seed-corrected z-score read?
Answer: 0.153

Question: Which seed-corrected z-score does the source give for AGGAAUACAAGUCAUAUGC against TFB2M here?
Answer: 0.916

Question: For UACGUACUCAUUCUUCAGG against CMC2, which seed-corrected z-score is on record?
Answer: -0.986

Question: With UUCAGCAUAAAGACUGAUC against VPS41 as the sequence, how does the seed-corrected z-score read?
Answer: -0.683

Question: With AUAUGGUCCUUCUUAUUGC against HSD52 as the sequence, how does the seed-corrected z-score read?
Answer: 0.199

Question: With UCUAGGCUCAGCAAUGACU against CD19 as the sequence, how does the seed-corrected z-score read?
Answer: 0.138

Question: Which seed-corrected z-score does the source give for UGAUUGUUGACUGACGAUG against DMXL1 here?
Answer: 1.23

Question: For AAAGUUGAACUCCUGAUGG against MYT1L-AS1, which seed-corrected z-score is on record?
Answer: 0.298

Question: For UAGUUGUCGACGAGCACGC against MUC5AC, which seed-corrected z-score is on record?
Answer: -2.79

Question: For UCUUUGCAAAGGGUAUGCC against IL17RE, which seed-corrected z-score is on record?
Answer: -2.02

Question: For UUGUGGUUCUCGGAUACGC against CDH15, which seed-corrected z-score is on record?
Answer: -0.955

Question: With UUCCAGUAUGCUGAUUUCC against SLC8B1 as the sequence, how does the seed-corrected z-score read?
Answer: -2.95

Question: For UUGACUACCAGGAAAGGCU against KRT86, which seed-corrected z-score is on record?
Answer: -0.062

Question: With UCAGGUGCAAUCUGACUCU against PPP1R1C as the sequence, how does the seed-corrected z-score read?
Answer: -2.4

Question: With AUUGUGAUGAACCUCGUCC against ARHGAP40 as the sequence, how does the seed-corrected z-score read?
Answer: -0.617

Question: Which seed-corrected z-score does the source give for GAAUUUCAGCCGUAGCACG against TMUB1 here?
Answer: -2.19

Question: For AAACUUAUACUUCUGGUAC against VBP1, which seed-corrected z-score is on record?
Answer: -0.149

Question: For UCGUUUCAAAGGGCUGUGG against SAMD4A, which seed-corrected z-score is on record?
Answer: -2.94

Question: For UACUUAUCUCUGUCUGUUU against UBE2D3, which seed-corrected z-score is on record?
Answer: -1.14

Question: Which seed-corrected z-score does the source give for UUAGCUGCAUCCUUGCUGG against CELSR3 here?
Answer: -2.13

Question: For UGACUUCACCCAGAAGCAC against SLC25A41, which seed-corrected z-score is on record?
Answer: -0.697

Question: Which seed-corrected z-score does the source give for AUAGAUCCUAAAGAACUGG against GPR141 here?
Answer: -0.531

Question: Which seed-corrected z-score does the source give for UAAGUCAGGAUAUUCGCUC against CRELD2 here?
Answer: -1.22

Question: Which seed-corrected z-score does the source give for UAAUCUAUCCAGGAAUUCC against TTC5 here?
Answer: 0.1

Question: For UACAGUAUCAGCUUCUACA against LOC643855, which seed-corrected z-score is on record?
Answer: 0.618

Question: Which seed-corrected z-score does the source give for UUCCUUGGAGCUGGGAUCU against PSORS1C1 here?
Answer: -1.32

Question: For AAAUGUACAGAACUAUCUC against PADI2, which seed-corrected z-score is on record?
Answer: -2.36

Question: For AUCAGAAUCAGGAUAGGCC against RND2, which seed-corrected z-score is on record?
Answer: 0.812

Question: With UCCGUUCACAUUCAGGAUC against SLC6A16 as the sequence, how does the seed-corrected z-score read?
Answer: -0.88

Question: With UGUUGUUCAACAAAACCGC against KRT28 as the sequence, how does the seed-corrected z-score read?
Answer: 0.472

Question: With UAUCAACUCAGUCCUCAGC against HPS6 as the sequence, how does the seed-corrected z-score read?
Answer: 0.543

Question: Which seed-corrected z-score does the source give for AAGUGGUCAAAAUCCGCUC against LOC728613 here?
Answer: -1.66

Question: For UUUGUUGUCUGGUUGGAGC against ZDHHC14, which seed-corrected z-score is on record?
Answer: -0.328

Question: With UCGUUUCUGUGCUCCGUCC against PCP2 as the sequence, how does the seed-corrected z-score read?
Answer: 0.0855

Question: With UAAUCGUUUCUACAAGAUC against ATF7IP as the sequence, how does the seed-corrected z-score read?
Answer: -2.43

Question: Which seed-corrected z-score does the source give for AUCUGGAUCGCUCAGCUCC against TMEM235 here?
Answer: 0.0464

Question: Which seed-corrected z-score does the source give for AUUGUGGUAGUAGUGUUGG against NUP62CL here?
Answer: -2.29

Question: With UGUAUUUCCACGCGUGAGG against ZDHHC11 as the sequence, how does the seed-corrected z-score read?
Answer: -0.523

Question: With AGUGGGUAGAUUCCAUUCC against NRBP2 as the sequence, how does the seed-corrected z-score read?
Answer: -2.82

Question: For UUCGGUAAGACAUCAGUGG against STAG2, which seed-corrected z-score is on record?
Answer: 0.75

Question: Which seed-corrected z-score does the source give for ACACCUGUGACUAAGACCC against SDR39U1 here?
Answer: -0.296

Question: For UAGUAUGAAAAUAGAAGUC against BTBD8, which seed-corrected z-score is on record?
Answer: 0.167

Question: With UAAUCUUUUCAUGCAACUC against SNCA-AS1 as the sequence, how does the seed-corrected z-score read?
Answer: -2.06

Question: With UUAGAUCUUGAAAGAGUUC against ETV1 as the sequence, how does the seed-corrected z-score read?
Answer: -0.0727

Question: Which seed-corrected z-score does the source give for UUUCUGACCACGUCUAGCA against PEX11B here?
Answer: 0.368

Question: For UUAUCUUGCAGCAAAGCAC against LYZ, which seed-corrected z-score is on record?
Answer: -1.35

Question: Which seed-corrected z-score does the source give for UAGGAUUACAGCAAUCAUC against 11-Mar here?
Answer: 0.0159

Question: With AAUGAGACGACGGAUGAAC against C19orf25 as the sequence, how does the seed-corrected z-score read?
Answer: -0.471

Question: For UGGUCAAUCUGUUCAAUGG against C16orf70, which seed-corrected z-score is on record?
Answer: -13.9

Question: Which seed-corrected z-score does the source give for UUAGAGCUACUGAACUGCC against DHX58 here?
Answer: 0.739

Question: With AUAGUUAAUUGAAUUUCGG against BMPR2 as the sequence, how does the seed-corrected z-score read?
Answer: -0.638

Question: For UUACAUAUCACGUACAUCC against SENP8, which seed-corrected z-score is on record?
Answer: 0.448

Question: Which seed-corrected z-score does the source give for AUCGAUAUAAACUGCUUCC against PDE1A here?
Answer: -2.44

Question: Which seed-corrected z-score does the source give for AAAAGCUCACGGAGAAUCC against LINC01433 here?
Answer: 1.28

Question: With UAAGUCGAACCUUAUCUCC against AIM2 as the sequence, how does the seed-corrected z-score read?
Answer: -0.16

Question: Which seed-corrected z-score does the source give for UCAAUGCCUCUGAUUGUUG against SPATA31D5P here?
Answer: -1.51
